{"source": "PubChem BioAssay (NCI)", "note": "Several values for one entry are separate records, joined by “and”; a condition that tells them apart may be missing. Equal values may be shown once. The panel holds about 83,000 compounds, 20% with a hit somewhere; the sample as a whole holds those more often.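 Method: cells in 96-well plates; compound added at one concentration; 48 h incubation; percent growth measured; values under 10 scored active.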 Activity calls are given as the source filed them.", "data": [{"system": "MDA-MB-468 breast", "assay": "NCI-60 one-dose screen, 48 h (100 = growth as untreated, 0 = no growth, -100 = all killed)", "details": "10 µM unless noted", "values": [{"molecule": "Nc1ccc(N=Nc2ccc(O)cc2)c(N)n1", "growth": "83.4% (inactive)"}, {"molecule": "Cc1ccc(-c2nc(N3CCN(C(=O)c4ccc(OC(F)(F)F)cc4)CC3)c3ccccc3n2)cc1", "growth": "93.8% (inactive)"}, {"molecule": "COc1ccc(-c2cc3cnc4ccccc4c3oc2=O)cc1", "growth": "99.8% (inactive)"}, {"molecule": "CCN1C(=O)N(CC)C2SC(N/N=C/c3ccccc3F)=NC21", "note": "(centres undefined)", "growth": "40.4% (inactive)"}, {"molecule": "O=C(O)CCCCSc1ncnc2nc[nH]c12", "growth": "96% (inactive)"}, {"molecule": "COc1cc(-c2nc3sc4c(c3c(=O)[nH]2)CCCCCC4)cc(OC)c1OC", "growth": "20% (inactive)"}, {"molecule": "CCc1cccc(Sc2cc(C(=O)N3Cc4ccc(OCCN(C)C)cc4C3)ccc2O)c1", "growth": "30.6% (inactive)"}, {"molecule": "CCN(CC)CCCC(C)Nc1ccc2ccc(Cl)cc2n1", "note": "(centres undefined)", "growth": "77.8% (inactive)"}, {"molecule": "Cc1c(CN2CCN(C(=O)[C@H](C)O)CC2)sc2c(N3CCOCC3)nc(-c3cnc(N)nc3)nc12", "growth": "-49.6% (active)"}, {"molecule": "O=C(O)c1cn(C2CC2)c2cc(N3CCN(C(=O)/C=C/c4ccc(Cl)cc4)CC3)c(F)cc2c1=O", "growth": "75.5% (inactive)"}, {"molecule": "Cc1ccc2oc(=O)cc(C3c4ccc([nH]4)C(c4cc(=O)oc5ccc(C)cc45)c4ccc([nH]4)C(c4cc(=O)oc5ccc(C)cc45)c4ccc([nH]4)C(c4cc(=O)oc5ccc(C)cc45)c4ccc3[nH]4)c2c1", "note": "(centres undefined)", "growth": "-28.6% (active)"}, {"molecule": "CC(=O)N1CC(=O)NC1=S", "growth": "95.9% (inactive)"}, {"molecule": "O=C(/C(=C/c1ccccc1)CBr)c1ccccc1", "growth": "-10% (active)"}, {"molecule": "CC(=O)c1cc(C(=O)c2ccc(Br)cc2)n2cc(C)cc(C)c12", "growth": "89.3% (inactive)"}, {"molecule": "COc1ccc(N2CCN(CC(=O)N3CCN(c4nnc(-c5ccccc5)c(-c5ccccc5)n4)CC3)CC2)cc1", "growth": "50.6% (inactive)"}, {"molecule": "C=CC(=O)N1CCC=C(c2cc3c(N[C@H](C)c4ccccc4)ncnc3[nH]2)C1", "growth": "9.58% (active)"}, {"molecule": "NC(=O)SCC(=O)NNc1ccccc1", "growth": "92.9% (inactive)"}, {"molecule": "O=C(CCCCCCCCC(=O)N/N=C\\c1ccccc1O)N/N=C\\c1ccccc1O", "growth": "-28.4% (active)"}, {"molecule": "Nc1ncnc2c1N=C(c1ccc3c(c1)OCO3)CC(c1cccc(Nc3ccnc4cc(Cl)ccc34)c1)N2", "note": "(centres undefined)", "growth": "33.2% (inactive)"}, {"molecule": "N#Cc1c(Nc2ccc(N3CCOCC3)cc2)nc(SCC(=O)c2ccc(Br)cc2)nc1-c1ccccc1", "growth": "113% (inactive)"}, {"molecule": "Cc1ccc(C)c(CCO)c1", "growth": "93.5% (inactive)"}, {"molecule": "COc1cccc(CNc2cccc3cn[nH]c23)c1O", "growth": "80.6% (inactive)"}, {"molecule": "NCCNc1nc2ccc(F)cc2c2c(=O)c3cc(F)ccc3sc12", "growth": "45.3% (inactive)"}, {"molecule": "COc1ccc2nc3cc(Cl)ccc3c(NCCNCC(O)CO)c2c1", "note": "(centres undefined)", "growth": "-8.61% (active)"}, {"molecule": "O=C1Nc2ccccc2/C1=C\\c1c(-c2ccccc2)nc2ccccn12", "growth": "15.3% (inactive)"}, {"molecule": "O=C1c2c(O)ccc(O)c2C(=O)c2c(NCCNCCO)ccc(NCCNCCO)c21", "growth": "-77.2% (active)"}, {"molecule": "C=CCOc1cccc(/C=C2\\SC(=Nc3ccc(O)cc3)NC2=O)c1", "growth": "-7.52% (active)"}, {"molecule": "O=C(/C=C/c1c(Cl)nc2sccn12)c1nccs1", "growth": "75.7% (inactive)"}, {"molecule": "C=C(C)[C@@H]1CC[C@]2(C(=O)N3CCN(C)CC3)CC[C@]3(C)[C@H](CC[C@@H]4[C@@]5(C)CC(=C/c6ccncc6)/C(=N/O)C(C)(C)[C@@H]5CC[C@]43C)[C@@H]12", "growth": "62.2% (inactive)"}, {"molecule": "CC(=O)c1c(O)cc2c3c1OC(C)(C)C1CCC(C)(CC31)O2", "note": "(centres undefined)", "growth": "85.9% (inactive)"}, {"molecule": "CC(C)CCOc1ccc(-c2n[nH]c(C(F)(F)F)c2-c2cncc(C#N)c2)c(O)c1", "growth": "-26.4% (active)"}, {"molecule": "Oc1ccc(/C=C/c2ccccc2)cc1", "growth": "81.3% (inactive)"}, {"molecule": "O=C(N/N=C\\c1ccccc1S(=O)(=O)O)N/N=C/c1ccccc1S(=O)(=O)O", "growth": "101% (inactive)"}, {"molecule": "COc1cc(C(=O)/C=C/c2c[nH]c3ccccc23)cc(OC)c1OC", "growth": "-5.45% (active)"}, {"molecule": "CCOC(=O)C1=C(C)NC(C)=C(C(=O)OCC)C1", "growth": "97.7% (inactive) and 86.9% (inactive)"}, {"molecule": "CC(=O)N1N=C(c2ccc(C)cc2)CC1c1ccc(Oc2ccc(Br)cc2)cc1", "note": "(centres undefined)", "growth": "75% (inactive)"}, {"molecule": "BrCCCc1n(Cc2ccc3ccccc3c2)c2ccccc2[n+]1Cc1ccc2ccccc2c1", "growth": "-68% (active)"}, {"molecule": "Cc1[nH]c(C(=O)Nc2nc3ccc(NC(=O)CCN)cc3s2)c(Cl)c1Cl", "growth": "69.4% (inactive)"}, {"molecule": "Nc1cc2c3c(cccc3c1)C(=O)N(CCN1CCCC1)C2=O", "growth": "40.2% (inactive)"}]}]}
